{"source": "PubChem BioAssay (NCATS)", "note": "Records with an inconclusive call do not appear. A number with no mark means an inactive call. Calls of active or inactive are those of the source. The call rests on the fitted dose curve; in most records, active means well fitted cell-killing curve with a large enough effect; inconclusive means small, poorly fitted or top-dose-only effect; inactive means flat fitted curve, though single readings scatter. Potency means the concentration at half of the fitted maximal effect.", "data": [{"assay": "qHTS of pediatric cancer cell lines to identify multiple opportunities for drug repurposing: Primary screen for DAOY cells (AID 1347090); further: nearly all actives have a fitted effect of over 55% in size", "details": "DAOY medulloblastoma viability, CellTiter-Glo luminescence, 48 h; series mostly up to 46 µM; activity change, negative = cytotoxic: at the top concentration", "source_text": "Drug repurposing or repositioning has been offered as a strategy for drug development in oncology programs. This approach has special potential for childhood cancers and other rare or orphan diseases, where the expected return on new drug development has been a disincentive to pharmaceuticals.\nIn this project we exploit the poly-pharmacology of drugs to discover new indications via phenotypic screening of a panel of 19 well-characterized cell lines derived from solid tumors seen in children and adolescents. The goal is to identify approved drugs with previously unrecognized anticancer properties that has the potential to reveal new mechanisms and biological processes involved in carcinogenesis or drug resistance. We employed a titration-based paradigm (quantitative high-throughput screening or qHTS), where all compounds were tested at multiple concentrations for their effect on cell viability. Concentration-response curves (CRCs) were derived directly from the primary screen, and both potency and efficacy values were used to identify compounds with robust bioactivity profiles. We screened the NIH Chemical Genomics Center (NCGC) Pharmaceutical Collection (NPC) and Mechanism Interrogation Plate (MIPE) small molecule collections of approved and investigational compounds against these cell lines; and measured metabolically active cells after 48 hours of compound treatment as a proxy for cell viability.\nAssay Submitter: Nathalia J. Martinez, National Center for Advancing Translational Sciences, National Institutes of Health, Rockville, MD, USA; email: natalia.martinez@nih.gov\n[1] Shen, M et al. Quantitative high-throughput phenotypic screening of pediatric cancer cell lines identifies multiple opportunities for drug repurposing. Oncotarget 2017 Dec 19;9(4):4758-4772. PMID 29435139.\nThe cells were obtained from University of North Carolina (UNC), Pediatric Preclinical Testing Program (PPT), and Coriell Institute (CI).\nqHTS cell viability assay:\nCells were assayed in growth media at a density of 500-1,000 cells/well. Five microliters of cells were dispensed into 1,536-well, white, solid-bottom, TC-treated plates (Greiner Bio One) using a multidrop dispenser and incubated at 37 degrees C, 5% CO2, under a humidified atmosphere for 5 hours. Twenty-three nanoliters of compounds and controls (neutral control DMSO or positive control bortezomib at final concentration of 2.3 µM) were subsequently transferred by Kalypsys pintool. For primary screens, the MIPE collection was tested at 11-point dilutions (final concentrations range from 0.78 nM to 46 µM) and the NPC collection at 8-point dilutions (final concentrations range from 0.59 nM to 46 µM). Compounds tested in follow-up screens were assayed at 11-point dilutions. Cells were incubated for 48 hours, followed by addition of 3 uL of CellTiter-Glo (Promega). After a 15 min incubation at room temperature, samples were analyzed for luminescence intensity using a ViewLux High-throughput CCD imager equipped with clear filters.", "values": [{"smiles": "CCCCn1c(=O)n(Cc2ccccc2F)c(=O)c2[nH]c(Cc3ccc(NC(C)=O)cc3)nc21", "Potency": "23.5 µM (active)"}, {"smiles": "CN1CCC(COc2cnc(-c3cccc(Cn4nc(-c5cccc(C#N)c5)ccc4=O)c3)nc2)CC1", "Potency": "23.5 µM (active)"}, {"smiles": "Cc1ccccc1-n1c(Cn2nc(-c3cccc(O)c3)c3c(N)ncnc32)nc2cccc(C)c2c1=O", "Potency": "1.18 µM (active)"}, {"smiles": "CON(C)C(=O)N1N=C(c2cc(F)ccc2F)S[C@]1(CCCN)c1ccccc1", "Potency": "0.0015 µM (active)"}, {"smiles": "CN[C@H]1[C@@H](O[C@@H]2[C@H](O[C@@H]3[C@@H](O)[C@@H](O)[C@@H](N=C(N)N)[C@@H](O)[C@@H]3N=C(N)N)O[C@H](C)[C@@]2(O)C=O)O[C@@H](CO)[C@@H](O)[C@H]1O", "activity change, negative = cytotoxic": "1.78% [at 9.22 µM]"}, {"smiles": "O=C(O)C1=CO[C@@H](O[C@@H]2O[C@H](CO)[C@H](O)[C@H](O)[C@H]2O)[C@@H]2C(CO)=CC[C@H]12", "activity change, negative = cytotoxic": "1.37%"}, {"smiles": "Fc1ccc(CNc2ncnc3ccc(F)cc23)cc1", "Potency": "7.43 µM (active)"}, {"smiles": "CN1C(=O)C[C@H](C(=O)N[C@@H](Cc2cnc[nH]2)C(=O)N2CCC[C@@H]2C(N)=O)NC1=O", "activity change, negative = cytotoxic": "-2.88%"}, {"smiles": "C[C@@H]1O[C@@H](O[C@H]2CC[C@@]3(C)[C@H](CC[C@@H]4[C@H]3C[C@@H](O)[C@]3(C)[C@@H](C5=CC(=O)OC5)CC[C@]43O)C2)C[C@H](O)[C@@H]1O[C@H]1C[C@H](O)[C@H](O[C@H]2C[C@H](O)[C@@H](O)[C@@H](C)O2)[C@H](C)O1", "note": "(stereo in doubt)", "Potency": "0.27 µM (active)"}, {"smiles": "COc1cc(CNC(=O)CCCCC=CC(C)C)ccc1O", "activity change, negative = cytotoxic": "-12.4%"}, {"smiles": "CC1C(=O)OC2C(O)C34C5CC(C(C)(C)C)C36C(OC(=O)C6O)OC4(C(=O)O5)C12O", "note": "(stereo not given)", "activity change, negative = cytotoxic": "-7.41%"}, {"smiles": "CNC(=O)c1cc(COc2nnc(Nc3ccc(Cl)cc3)c3ccoc23)ccn1", "Potency": "23.5 µM (active)"}, {"smiles": "NC[C@H]1O[C@H](O[C@@H]2[C@@H](O)[C@@H](O[C@H]3O[C@H](CO)[C@@H](O)[C@H](N)[C@@H]3O)[C@H](N)C[C@@H]2N)[C@H](O)[C@@H](O)[C@H]1O", "activity change, negative = cytotoxic": "-4.94%"}, {"smiles": "CS(=O)(=O)c1ccc(C2=C(c3ccccc3)C(=O)OC2)cc1", "activity change, negative = cytotoxic": "3.55%"}, {"smiles": "O=C1C(CCC(O)c2ccc(F)cc2)C(c2ccc(O)cc2)N1c1ccc(F)cc1", "note": "(stereo not given)", "activity change, negative = cytotoxic": "6.24%"}, {"smiles": "NC(=O)c1noc([C@H](CCCC2CCCCC2)CC(=O)NO)n1", "Potency": "14.8 µM (active)"}, {"smiles": "CC[C@H](C)n1cc(C)c2c(C(=O)NCc3c(C)cc(C)[nH]c3=O)cc(-c3ccc(N4CCNCC4)nc3)cc21", "Potency": "11.8 µM (active)"}, {"smiles": "C=C[C@@H]1CN2CCC1C[C@@H]2C(O)c1ccnc2ccc(OC)cc12", "note": "(stereo not given in full)", "activity change, negative = cytotoxic": "-6.54%"}, {"smiles": "CC(C)C[C@@H](N)[C@H](O)C(=O)N[C@H](C(=O)N[C@H](C(=O)N[C@@H](CC(=O)O)C(=O)O)C(C)C)C(C)C", "activity change, negative = cytotoxic": "-4.8%"}, {"smiles": "CC1CCN(c2cc(N3CCN(C)CC3)ccc2NC(=O)c2cc(C#N)c[nH]2)CC1", "activity change, negative = cytotoxic": "5.39%"}, {"smiles": "CC[C@H](C)C(=O)O[C@H]1C[C@H](O)C=C2C=C[C@H](C)[C@H](CC[C@@H](O)C[C@@H](O)CC(=O)O)[C@H]21", "activity change, negative = cytotoxic": "-4.95%"}, {"smiles": "CC[C@H](C=C[C@@H](C)[C@H]1CC[C@H]2[C@@H]3CC=C4C[C@@H](O)CC[C@]4(C)[C@@H]3CC[C@]12C)C(C)C", "activity change, negative = cytotoxic": "-9.99% [at 16.1 µM]"}, {"smiles": "O=c1[nH]c(=O)n([C@H]2C[C@@H](O)[C@@H](CO)O2)cc1I", "activity change, negative = cytotoxic": "-1.35%"}, {"smiles": "CCC(C)SSc1ncc[nH]1", "note": "(stereo not given)", "Potency": "18.7 µM (active)"}, {"smiles": "Cc1ccc(S(=O)(=O)Nc2nc3ccccc3nc2Nc2ccc3nsnc3c2)cc1", "Potency": "0.407 µM (active)"}, {"smiles": "CNc1nc(Nc2ccc(C(=O)N3CCOCC3)cc2OC)ncc1Cl", "activity change, negative = cytotoxic": "-10.5%"}, {"smiles": "Cc1ccc(NC(=O)Nc2cc(C(F)(F)F)ccc2F)cc1Nc1ccc2c(c1)NC(=O)C2=Cc1ccc[nH]1", "Potency": "14.8 µM (active)"}, {"smiles": "CC(C)(CO)[C@@H](O)C(=O)NCCC(=O)O", "activity change, negative = cytotoxic": "-3.28%"}, {"smiles": "N[C@@H](CC(=O)N1CCn2c(nnc2C(F)(F)F)C1)Cc1cc(F)c(F)cc1F", "activity change, negative = cytotoxic": "-8.14%"}, {"smiles": "Nc1ncnc2c1ncn2[C@@H]1O[C@H](CO)[C@@H](O)[C@@H]1O", "Potency": "4.69 µM (active)"}, {"smiles": "CC[C@H](NC(=O)[C@H](C)NC)C(=O)N1C[C@@H](O)C[C@H]1Cc1c(-c2[nH]c3cc(F)ccc3c2C[C@H]2C[C@H](O)CN2C(=O)[C@H](CC)NC(=O)[C@H](C)NC)[nH]c2cc(F)ccc12", "Potency": "2.35 µM (active)"}, {"smiles": "Cc1cc2c(cc1C1(c3ccc(C(=O)O)cn3)CC1)C(C)(C)CCC2(C)C", "activity change, negative = cytotoxic": "-11.3%"}, {"smiles": "CCN1CCN(c2ccc(Nc3cc(N(C)C(=O)Nc4c(Cl)c(OC)cc(OC)c4Cl)ncn3)cc2)CC1", "activity change, negative = cytotoxic": "-16.3%"}, {"smiles": "COc1cc2nccc(Oc3ccc(NC(=O)Nc4cc(C)on4)c(Cl)c3)c2cc1OC", "Potency": "5.9 µM (active)"}, {"smiles": "CCOC(=O)N1c2ccc(C(F)(F)F)cc2[C@@H](N(Cc2cc(C(F)(F)F)cc(C(F)(F)F)c2)C(=O)OC)C[C@H]1CC", "activity change, negative = cytotoxic": "-17%"}, {"smiles": "CN(C)c1ccc(-c2nc3ncc(Cl)c(N4CCN(CC(=O)Nc5nccs5)CC4)c3[nH]2)cc1", "activity change, negative = cytotoxic": "-10.4%"}, {"smiles": "CN(C)CCN(C)C(=O)c1ccc(NC(=O)Nc2ccc(-c3nc(N4CCOCC4)c4ccn(CC(F)(F)F)c4n3)cc2)cc1", "Potency": "1.48 µM (active)"}, {"smiles": "O=C(CCCN1CCN(c2ccc(F)cc2)CC1)NC1c2ccccc2CSc2ccccc21", "note": "(stereo not given)", "Potency": "14.8 µM (active)"}, {"smiles": "CCCCCCCCCCCCCC(=O)N[C@H](CO)[C@H](O)c1ccc([N+](=O)[O-])cc1", "activity change, negative = cytotoxic": "-15.4%"}, {"smiles": "NC1(C(=O)N[C@@H](CCO)c2ccc(Cl)cc2)CCN(c2ncnc3[nH]ccc23)CC1", "Potency": "14.8 µM (active)"}]}]}
